Data from PubChem BioAssay AID493011 (Sanford-Burnham Center for Chemical Genomics, 2011).
The campaign covered roughly 330,000 compounds. About 1,400 (0.42%) were called active. What follows is part of a selection rich in actives, with near analogues and random picks from the rest. Values without a mark were called inactive.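 How the source made its calls: active means at least 40% inhibition at 20 µM here, with at most 30% in a related deaminase screen; inactive means the rest.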

molecular target: DNA dC->dU-editing enzyme APOBEC-3A (Homo sapiens) (UniProt P31941); test: APOBEC3A ssDNA deaminase inhibitors, primary screen, selectivity assay for APOBEC3G inhibitor project, biochemical, FAM/TAMRA oligo cleavage fluorescence (AID 493011); conditions: recombinant A3A, FAM/TAMRA ssDNA deamination fluorescence; at 20 µM; stronger effect = higher value;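 further: plate controls were A3A with DMSO for no effect and wells lacking A3A enzyme for full effect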
Sequence (P31941 whole entry, looked up): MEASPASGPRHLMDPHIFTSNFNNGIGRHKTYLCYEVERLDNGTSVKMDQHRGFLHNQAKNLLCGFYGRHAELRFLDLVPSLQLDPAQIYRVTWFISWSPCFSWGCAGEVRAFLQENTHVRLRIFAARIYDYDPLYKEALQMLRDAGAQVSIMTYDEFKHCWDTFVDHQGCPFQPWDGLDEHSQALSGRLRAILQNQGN

Compared with `COc1ccccc1C(CNC(=O)c1cccc(S(=O)(=O)Nc2ccc(F)cc2)c1)N(C)C` (stereo not drawn), `COc1cccc(NC(=O)CCNS(=O)(=O)c2ccc3c(c2)oc(=O)n3C)c1` is higher in inhibition: -4.98% for the first, -2.44% for the second.

Compared with `COc1ccc(C)cc1NC(=O)c1[nH]c(C)c(C(C)=O)c1C`, `COc1ccc(C)cc1NC(=O)CNCc1cccs1` is higher in inhibition: -4.64% for the first, -2.55% for the second.

Compared with `O=C(O)C(F)(F)C(NCc1ccccc1)c1ccccc1` (stereo not drawn), `CC(C)CNC(=O)CC(c1ccccc1)c1c(O)ccc2ccccc12` (stereo not drawn) is higher in inhibition: -9.23% for the first, -1.51% for the second.

Going from `CC1(C)CC(=O)C(N=Nc2ccc(S(=O)(=O)N3CCCCCC3)cc2)=C(O)C1` to `CCN(CC)c1ccc(S(=O)(=O)N2CCCCC2)cc1NC(=O)C1=COCCO1`, the inhibition falls from -0.085% to -3.33%.

Going from `Cc1ccccc1NC(=O)CN1C(=O)N/C(=C\c2cccn2-c2cccc(C(=O)O)c2)C1=O` to `O=C1N/C(=C/c2cccn2-c2ccccc2)C(=O)N1c1cccc(Cl)c1`, the inhibition falls from 93.1% to 0.178%.

Compared with `O=C(c1n[nH]c2c1CCC2)N1CCCC(Nc2cccc(F)c2)C1` (stereo not drawn), `CC(=O)c1ccc(N2CCN(C(=O)c3ccc4nc[nH]c4c3)CC2)cc1` is higher in inhibition: -3.42% for the first, -2.31% for the second.

Compared with `O=C(COC(=O)/C=C/c1ccc(Br)o1)Nc1cccc(S(=O)(=O)N2CCOCC2)c1`, `O=C(Nc1ccc(N2CCOCC2)c(Cl)c1)c1ccc(S(=O)(=O)N2CCOCC2)cc1` is lower in inhibition: 16.5% for the first, 2.6% for the second.

First: CC(=O)c1c(C)n(-c2ccc(N(C)C)cc2)c2ccc(OCC(N)=O)cc12
Second: CCOC(=O)c1ccc(NC(=O)Cn2cnc3cc(C)c(C)cc32)cc1
The inhibition of the first is lower: -1.38% for the first, 3.16% for the second.

Compared with `COc1ccc(S(=O)(=O)NCCCCOc2ccc(Cl)cc2)cc1`, `Cc1cccc(CCNS(=O)(=O)c2ccc(S(=O)(=O)NC3CCCC3)cc2)c1` is lower in inhibition: -0.023% for the first, -4.37% for the second.

Compared with `COc1ccc(C2C3=C(OC(C)=O)c4ccccc4C3=Nc3c2c(=O)n(C)c(=O)n3C)cc1` (stereo not drawn), `Cc1nn2c(c1-c1ccccc1)N=C(c1ccco1)CC2c1ccccc1` (stereo not drawn) is higher in inhibition: -1.29% for the first, 0.496% for the second.

Compared with `COCCCNC(NC(=O)c1ccc(OC)cc1)C(Cl)(Cl)Cl` (stereo not drawn), `COc1ccc(NC(=O)CSc2nc(C)cs2)cc1` is higher in inhibition: -2.86% for the first, 3.79% for the second.

Going from `O=C1C2C3C=CC(C4CC34)C2C(=O)N1c1nccs1` (stereo not drawn) to `O=C1C2C3C=CC(C4CC34)C2C(=O)N1/N=C/c1ccc(-c2ccccc2[N+](=O)[O-])o1` (stereo not drawn), the inhibition falls from 0.014% to -4.49%.

First: Cc1ccc(NC(=O)COc2ccc(/C=C3/NC(=O)NC3=O)cc2)cc1
Second: CSc1ccc(/C=C2\NC(=O)NC2=O)cc1
The inhibition of the first is higher: -0.201% for the first, -4.33% for the second.

Compared with `CC[C@]12c3[nH]c4cc(CCC(=O)N(C)C)ccc4c3CCN1C(=O)[C@@H](CC(=O)NCc1ccco1)C[C@@H]2C(=O)N1CCN(C(=O)c2ccco2)CC1`, `CN1CCN(c2ccc(S(=O)(=O)N3CCOCC3)cc2NC(=O)CCc2ccccc2)CC1` is higher in inhibition: 2.69% for the first, 3.6% for the second.

Going from `O=C(CSc1ccc([N+](=O)[O-])cn1)Nc1ccc(N2CCOCC2)c(Cl)c1` to `CCN(CC)S(=O)(=O)c1ccc(N2CCOCC2)c(NC(=O)C(C)Oc2ccc(F)cc2)c1` (stereo not drawn), the inhibition falls from -1.64% to -2.06%.

Compared with `CCCc1nnc(SCC(=O)Nc2ccc(C(=O)OCC)cc2)o1`, `Cc1ccc(NC(=O)CSCC(=O)Nc2sccc2C#N)cc1` is higher in inhibition: -2.03% for the first, -0.813% for the second.

Going from `CC(=O)N/C(=N/c1nc(C)cc(C)n1)Nc1ccc(F)cc1F` to `CCCC(=O)Nc1cccc(NC(=S)NC(=O)C(C)Oc2ccc(Cl)cc2Cl)c1` (stereo not drawn), the inhibition rises from -1.6% to 1.55%.

First: CC(=O)NNc1cc(=O)c2c(=O)n(C)c(=O)n(C)c2[nH]1
Second: COc1ccccc1CNC(=O)CCCN1C(=O)NC2(CCCC2)C1=O
The inhibition of the first is higher: 2.94% for the first, -3.53% for the second.

Going from `CC(=O)Nc1ccc(S(=O)(=O)Oc2ccc(/C=N/N=C3/NC(=O)C(CC(=O)O)S3)cc2)cc1` (stereo not drawn) to `O=C(CN(CC1CCCO1)C(=O)CNS(=O)(=O)c1ccccc1)NCc1ccccc1` (stereo not drawn), the inhibition falls from -1.33% to -2.59%.

Compared with `COc1ccccc1CNC(=O)C1CCN(S(C)(=O)=O)CC1`, `COc1ccccc1CNC(=O)C1CCN(C(=O)[C@@H]2Cc3ccccc3CN2)CC1` is lower in inhibition: 3.64% for the first, -2.15% for the second.

First: CCCc1nnc(SCC(=O)N2C(C)CCCC2C)n1CC (stereo not drawn)
Second: CCCn1c(SCC(=O)N2CCc3ccccc32)nnc1-c1ccncc1
The inhibition of the first is higher: 0.831% for the first, -1.68% for the second.

Compared with `COc1cc(C(CCN2CCN(c3ccccc3)CC2)c2c(OC)cc(OC)c3ccc(=O)oc23)cc(OC)c1OC` (stereo not drawn), `COCCCn1c(SCC(=O)Nc2ccccc2)nnc1-c1ccncc1` is higher in inhibition: -5.74% for the first, 0.275% for the second.

First: CC(C)(C)C(=O)CSc1ccc(S(=O)(=O)N2CCCC2)cn1
Second: Cc1nnsc1S(=O)(=O)Cc1ccccc1Cl
The inhibition of the first is lower: -1.15% for the first, -0.082% for the second.

Compared with `CC(C)Cc1ccc(C(C)C(=N)N)cc1` (stereo not drawn), `CC1CCCCC1NC(=O)NC(=O)COC(=O)C1=NN(c2ccccc2)C(=O)CC1` (stereo not drawn) is lower in inhibition: 2.27% for the first, 1.05% for the second.

For `N#Cc1ccccc1CN1C(=O)S/C(=C/c2cccn2-c2cccc(C(=O)O)c2)C1=O`, the inhibition was 74.4% (active).
With `COc1cccc(NC(C)=[N+](C)CCNS(=O)(=O)c2ccc(Cl)cc2)c1` the inhibition was 52.2% (active).
For `CC(C)c1ccc(/C=C2\NC(=O)NC2=O)cc1`, the inhibition was 82.8% (active).
In the case of `O=C(CSc1nccc(=O)[nH]1)Nc1ccc(N2CCOCC2)c(Cl)c1`, the inhibition is reported as 50% (active).
For `CCOC(=O)c1ccc(NC(=O)CSc2ncccn2)cc1`, the inhibition was 66.1% (active).
With `COc1ccccc1CCNC(=O)C1CCN(C(=O)/C=C/c2ccccc2)CC1` the inhibition was 40.4% (active).
For `CC(Oc1ccc(F)cc1)C(=O)Nc1cc(S(=O)(=O)N2CCOCC2)ccc1N1CCN(C)CC1` (stereo not drawn), the inhibition was 63.9% (active).
In the case of `Cc1csc(SCC(=O)Nc2sccc2C#N)n1`, the inhibition is reported as 67.3% (active).
For `COc1ccc(C)cc1NC(=O)CCCN1C(=O)NC(C)(C)C1=O`, the inhibition was 47.3% (active).
For `CSc1nnc(-c2ccncc2)n1CCCN1CCCC1=O`, the inhibition was 63% (active).
